esBAF inh – Bmi1 luciferase reporter increase in mESCs, primary screen, esBAF inhibitor project, mouse ES cells, Bmi1 luciferase knock-in, single point; AID 602393, 2012; reporter increase, % at 12.5 µM; actives 2% (n = 350,000); 24 h; 100% = twice the neutral-well signal; in the data active means activation above about 40%; inconclusive means no clear call, values can overlap the other calls;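 further: 0% = median of the plate's neutral control wells and 100% = double that signal; a rise in the Bmi1 reporter signal indicates esBAF inhibition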
HSF1 activator – HSF-1 activators, primary screen, NIH3T3-HGL cells, MG132 stress, luminescence, single point; NIH3T3-HGL HSF-1 luciferase reporter, 8 h; 100% = twice DMSO control signal; actives 1.7% (n = 300,000); AID 504408, 2011; activation, % at 9 µM;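 active means mean replicate activation of at least 50% with a set share of replicates each reaching 50%; inconclusive means only one of those two conditions met; inactive means mean below 50% and too few replicates reaching it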;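 further: 0% = median of the neutral control wells and 100% = twice that signal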
HSF1 inh – HSF1 inhibitors in luciferase reporter cells, primary screen, cell-based, NIH3T3, luminescence; NIH3T3-HGL HSE-luciferase, MG132-induced, luminescence 8 h; hits give low values; activity change, negative = inhibition, % at 7.5 µM (by protocol); actives 0.77% (n = 300,000); AID 2098, 2009;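 active means more than half of replicate wells show activity change below -50%, luminescence cut by over half; inconclusive means some wells, but at most half, below -50%; inactive means no replicate well below -50%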;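 further: luciferase reports HSF-1 transcriptional activity via heat shock element; 0% = median of DMSO wells and -100% = zero luminescence signal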
Vif imaging – HIV Vif self-association inhibitors, primary screen, imaging, HEK293T, single point; HEK293T cells, Vif self-association by quenched fluorescence, 24 h; inhibition, % at 7.49 µM; actives 0.35% (n = 340,000); in the data active means inhibition above about 50%, passing the limit was not always enough; inconclusive means no clear call, values can overlap the other calls; inactive means below about 31%
Ring1 derepress – Ring1 mRNA increase in mouse ESCs, confirmation, esBAF inhibitor project, cell-based, mouse ESC, RT-qPCR, cherry-pick | shares compounds with esBAF inh | mouse ESC E14, Ring1 mRNA RT-qPCR fold change | fold change at 33 µM | 550 tested, under 10 active;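 active means Ring1 gene expression raised more than 2-fold over untreated cells in both replicates at either tested dose; inconclusive means only one replicate above 2-fold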;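 further: Ring1 transcript normalised to actin housekeeping signal by TaqMan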
esBAF Fgf4 qPCR – Fgf4 mRNA decrease in mouse ESCs, confirmation, esBAF inhibitor project, cell-based, mouse ESC, RT-qPCR, cherry-pick | shares compounds with esBAF inh | Fgf4 expression fold change at 33 µM | actives 4% (n = 550) | mouse ESC E14, Fgf4 mRNA qPCR fold change; hits give low values | AID 743177, 2013;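 active means Fgf4 expression under 0.8 fold of control in both repeat measurements at one or both tested doses; inconclusive means under 0.8 fold in just a single repeat measurement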;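 further: Fgf4 transcript normalised to actin in duplex TaqMan qPCR; cells exposed to compound for 24 h before lysis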
Bmi1 derepress – esBAF inhibition via Bmi1 de-repression, confirmation, cell-based, RT-qPCR, mouse ESC, single point, cherry-pick; shares compounds with esBAF inh; mouse ESE14 ES cells, Bmi1 mRNA qPCR fold; hits give high values; fold change at 33 µM; 550 tested, under 10 active; AID 743180, 2013;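 active means Bmi1 expression fold change above 6 at either tested concentration, seen in replicate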;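 further: higher fold means more Bmi1 de-repression and stronger esBAF inhibition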
A549 cytotox – A549 cell cytotoxicity, cytotoxicity control, plate reader, single point, cherry-pick; shares compounds with esBAF inh; cell viability change % (negative = cytotoxic), % at 25 µM, hits read low; 550 tested, under 10 active; AID 743188, 2013; call rule not given here
HepG2 tox SP – HepG2 cell cytotoxicity, cytotoxicity control, plate reader, single point, cherry-pick. shares compounds with esBAF inh. hits give low values. activity change, negative = inhibition, % at 25 µM. actives 4% (n = 550). AID 743189, 2013; in the data active means activity change below about -50%
HEK293 tox SP – HEK293 cell cytotoxicity, cytotoxicity control, plate reader, single point, cherry-pick; actives 3% (n = 550); activity change, negative = inhibition, % at 25 µM, hits read low; shares compounds with esBAF inh; in the data active means activity change below about -38%, passing the limit was not always enough
* marks the source's active call; other numbers are inactive results; ? = inconclusive; . = no result shown. Most compounds without a hit are left out; they make up all but 3.4% or so of the library.

SMILES	esBAF inh	HSF1 activator	HSF1 inh	Vif imaging	Ring1 derepress	esBAF Fgf4 qPCR	Bmi1 derepress	A549 cytotox	HepG2 tox SP	HEK293 tox SP
O=C(c1ccc(F)cc1)C(CN1CCOCC1)c1ccccc1 (stereo unspecified)	-65	11	6	3	.	.	.	.	.	.
O=C(CC(NC(=O)OCc1ccccc1)c1nn[nH]n1)OCc1ccccc1 (stereo unspecified)	75*	.	.	.	1.3	0.97	1.5	-9	-17	-3
Cc1cc(-c2nnc(-c3cccc(C(F)(F)F)c3)o2)no1	59*	.	.	-2	1.2	0.85	1.6	3	-46	-9
Cc1cccc(C)c1OCc1cc(C(=O)N2CCC(C3CCCCC3)C2)no1 (stereo unspecified)	56*	35	20	2	1.2	0.86	1.4	-3	2	-3
COc1ccc(C(=O)NCCS(=O)(=O)NCCc2ccccc2)cc1	56*	41	22	2	1.3	1.2	1.4	-1	-12	-10
c1ccc2c(c1)NC1(CCCCC1)n1c-2nc2ccccc21	23	32	22	3	.	.	.	.	.	.
CO[C@@H]1CN(C)C(=O)c2ccc(NC(=O)c3cccc(Oc4ccccc4)c3)cc2OC[C@H](C)NC[C@H]1C	-10	.	.	.	.	.	.	.	.	.
C[C@@H]1CN([C@@H](C)CO)C(=O)Cc2cc(NS(C)(=O)=O)ccc2O[C@H]1CN(C)CC1CCCCC1	0	.	.	.	.	.	.	.	.	.
CN(C)CCNC(=O)/C(=C/c1ccc(-c2cccc([N+](=O)[O-])c2)o1)NC(=O)c1ccccc1	.	21	-3	7	.	.	.	.	.	.
Oc1ccc(-c2nccc(-c3ccccn3)n2)cc1	60*	19	14	-7	1.3	1	1.4	2	9	11
COc1ccc(C(C(=O)NC2CCCCC2)N(C(=O)CCCC(=O)Nc2ccccn2)c2ccc3c(c2)OCCO3)cc1 (stereo unspecified)	-5	-11	-3	-3	.	.	.	.	.	.
COC(=O)c1ccc2[nH]c(C(C)(C)O)c(C)c2c1	57*	17	9	3	1.4	1	1.4	-1	-14	-4
COc1ccc(S(=O)(=O)Nc2ccc3c(c2)C(=O)N([C@@H](C)CO)C[C@H](C)[C@@H](CN(C)C(=O)Nc2cccc4ccccc24)O3)cc1	-2	.	.	.	.	.	.	.	.	.
C[C@H]1CN([C@@H](C)CO)C(=O)Cc2cc(NS(C)(=O)=O)ccc2O[C@@H]1CN(C)S(C)(=O)=O	-4	.	.	.	.	.	.	.	.	.
Cc1ccc(Nc2cccccc2=O)cc1	55*	?	35	.	1.1	1.1	1.8	-5	-21	-9
Cn1c(COc2ccccc2)nc2ccccc21	57*	14	14	1	1	0.89	1.5	-20	-23	-21
O=C(Nc1ccc(Cl)c(Cl)c1)Nc1ccccc1O	74*	92*	47	9	1.7	?	1.7	5	-5	4
COc1cccc(Nc2cc(C)c3ccccc3n2)c1	66*	5	16	-10	1.1	0.88	1.8	-9	-44	-25
CCCNC(=O)N(C)C[C@H]1Oc2cc(C#C[C@H](C)O)ccc2S(=O)(=O)N([C@H](C)CO)C[C@H]1C	-7	.	.	.	.	.	.	.	.	.
C[C@H](CO)N1C[C@H](C)[C@@H](CN(C)CC2CCCCC2)Oc2ccc(NS(=O)(=O)c3cn(C)cn3)cc2C1=O	-1	.	.	.	.	.	.	.	.	.
CC(CN1CCOCC1)OC(=O)C(C)(c1ccccc1)c1ccccc1 (stereo unspecified)	-1	-24	-3	2	.	.	.	.	.	.
Cc1ccc(S(=O)(=O)Nc2cccc3c2O[C@@H](CN(C)C(=O)Nc2ccc4c(c2)OCO4)[C@@H](C)CN([C@H](C)CO)C3=O)cc1	18	.	.	.	.	.	.	.	.	.
Cn1c(SCC(=O)c2ccccc2)nnc1-c1cccnc1	33	21	2	-19	.	.	.	.	.	.
COc1ccc(-n2nc(C(=O)NCC(=O)N3CCN(c4ccccc4F)CC3)c3ccccc3c2=O)cc1	40	36	11	3	1.2	?	1.6	-6	-66*	-10
O=C(c1ccc2c(c1)OCO2)N1CCc2ccccc21	21	16	15	8	.	.	.	.	.	.
SMILES	esBAF inh	HSF1 activator	HSF1 inh	Vif imaging	Ring1 derepress	esBAF Fgf4 qPCR	Bmi1 derepress	A549 cytotox	HepG2 tox SP	HEK293 tox SP
N/C(=N\OC(=O)c1ccc(=O)n(Cc2ccccc2)c1)c1ccccn1	13	10	4	-3	.	.	.	.	.	.
CC(NC(=O)Cc1cccs1)c1ccc2c(c1)OCO2 (stereo unspecified)	5	0	9	-15	.	.	.	.	.	.
CN(Cc1ccccn1)C(=O)c1cc(COc2ccc(F)c(F)c2)on1	73*	.	.	.	1.1	0.97	1.1	-13	-13	-16
COc1cccc(N(C(=O)c2cccs2)c2nc3ccccc3s2)c1	59*	-74	-67*	7	1.4	0.97	2.9	-1	-10	-13
Cc1ccc(OCc2cc(C(=O)N(C)CCc3ccccn3)no2)cc1C	87*	28	13	-6	1	1	1.2	-6	-23	-12
CCN(C(=O)CN1C(=O)S/C(=C\C=C\c2ccccc2)C1=O)C1CCS(=O)(=O)C1 (stereo unspecified)	55*	86*	67	25	0.97	?	2	-1	-27	4
CCCCc1ccc(NC(=S)Nc2cccnc2)cc1	.	-27	-24	0	.	.	.	.	.	.
O=C(C1CCC1)N1CC[C@@H]2[C@H]1c1cc(-c3cccc(F)c3)ccc1N[C@@H]2CO	0	.	.	.	.	.	.	.	.	.
COc1ccc(CN(C)C[C@@H]2OCCCC[C@@H](C)Oc3ccc(NC(=O)CCCN(C)C)cc3C(=O)N([C@@H](C)CO)C[C@H]2C)cc1	1	.	.	.	.	.	.	.	.	.
COc1ccc(S(=O)(=O)Nc2ccc3c(c2)C(=O)N([C@H](C)CO)C[C@H](C)[C@H](CN(C)S(=O)(=O)c2ccc(OC)cc2)OCCCC[C@H](C)O3)cc1	6	.	.	.	.	.	.	.	.	.
COc1ccc(NC(=O)c2ccc(N3CCOCC3)nc2)cc1	2	-2	-5	-5	.	.	.	.	.	.
Cc1ccc(CNC(=O)C2CCC(=O)N(CCc3ccc(Cl)cc3)C2)cc1 (stereo unspecified)	56*	21	19	-5	1.2	0.93	1.7	-5	3	2
CNC[C@H]1OCCCC[C@H](C)Oc2ccc(NS(=O)(=O)c3ccc(OC)cc3)cc2C(=O)N([C@H](C)CO)C[C@@H]1C	-2	.	.	.	.	.	.	.	.	.
